Compound activity: PubChem BioAssay, National Center for Advancing Translational Sciences (NCATS)
Sampled rows, rich in hits. Any-hit rate of the full collection: about 14%.
Sm TGR block: qHTS Assay for the Inhibitors of Schistosoma Mansoni Peroxiredoxins; purified TGR, DTNB reduction, TNB absorbance 405 nm; Potency, µM (titrated, usually from 114 µM), inactives show at the top dose activity change, negative = inhibition, usual class: inhibitors; 360,000 compounds, 3% hits; also: potency is read from the fitted curve at half-maximal effect; nearly all actives have a fitted effect of over 60% in size
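First, TGR (20 nM dispensed) and NADPH were mixed with compound. Second, a 15 min room-temperature incubation followed. Third, further NADPH and then DTNB were added to start the reaction. Finally, TNB absorbance was monitored kinetically.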
HCMV antiviral: qHTS Assay for inhibitors of the human cytomegalovirus (HCMV); HFF cells, HCMV-luciferase reporter, 72 h; hits give low values; activity change, negative = inhibition, % at 57.5 µM; 410,000 compounds, 4.5% hits; AID 1259415, 2018; in the data active = activity change below about -60%; inconclusive = no clear call, values can overlap the other calls; inactive = above about -39%
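Screen run at 2 compound doses on HFFs infected with reporter HCMV, MOI 1 PFU/cell. Luciferase activity from cell lysates at 72 h post infection gave inhibition relative to buffer-only and Salinomycin wells.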
Giardia FBPA inh: qHTS Assay for Inhibitors of Fructose-1,6-bisphosphate Aldolase from Giardia Lamblia | 290,000 compounds, 0.71% hits | Potency, µM (series often up to 59.6 µM), without a hit: at the highest dose activity, negative = inhibition, actives largely listed as inhibitors | purified Giardia FBPA; also: potency is read from the fitted curve at half-maximal effect; nearly all actives have a fitted effect of over 55% in size
Target sequence (A8B2U2 whole entry, looked up): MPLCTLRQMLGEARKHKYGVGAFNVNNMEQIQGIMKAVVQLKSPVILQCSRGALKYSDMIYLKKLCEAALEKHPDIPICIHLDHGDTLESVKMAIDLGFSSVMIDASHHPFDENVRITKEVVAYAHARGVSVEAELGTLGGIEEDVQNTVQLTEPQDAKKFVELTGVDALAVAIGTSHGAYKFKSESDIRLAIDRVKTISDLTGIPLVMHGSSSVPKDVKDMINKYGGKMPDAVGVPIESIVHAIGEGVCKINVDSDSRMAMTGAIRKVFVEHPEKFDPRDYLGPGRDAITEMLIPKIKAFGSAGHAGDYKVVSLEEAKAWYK
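Giardia FBPA (40 nM reagent) was preincubated 10 min at RT with compound (up to 57.5 uM final), then substrate plus GAPDH/TPI/NAD/arsenate coupling system with diaphorase/resazurin was added; resorufin fluorescence (525/598 nm) was read after 20 min.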
Pf growth 96h: Primary qHTS for delayed death inhibitors of the malarial parasite plastid, 96 hour incubation | Potency, µM (series often up to 28.7 µM), for inactives: top-dose activity change, negative = inhibition, most hits filed as inhibitors | 320,000 compounds, 6.9% hits | P. falciparum luciferase reporter growth, 96 h; also: potency is read from the fitted curve at half-maximal effect
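Infected RBCs, 2% Hct / 0.05% parasitemia final; luciferase-reporter P. falciparum; cpd 96 h, 37 C, 5% CO2; luciferase detection reagent; luminescence.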
Pf growth 48h: Primary qHTS for delayed death inhibitors of the malarial parasite plastid, 48 hour incubation; 310,000 compounds, 5.9% hits; Potency, µM (series often up to 28.7 µM), inactives show at the top dose activity change, negative = inhibition, most hits filed as inhibitors; P. falciparum luciferase growth in erythrocytes, 48 h; also: potency is read from the fitted curve at half-maximal effect
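In quantitative HTS format, infected erythrocytes bearing luciferase-reporter parasites were treated for a single generation at 37 C. Luminescence after adding detection reagent served as the growth measure.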
The depositor's hits bear a star; ? = inconclusive; nt = no result given; [ ] = remark or other dose. Unless noted, calls follow the shape of the dose curve; as a rule, active = well fitted curve in the direction sought with a large enough effect; inconclusive = small, poorly fitted or top-dose-only effect, or another doubt; inactive = no such curve, though single readings can be large; an effect the other way counts as inactive or inconclusive. % is scaled to controls: 0 for no effect and ±100 for the full control effect.

SMILES	Sm TGR block	HCMV antiviral	Giardia FBPA inh	Pf growth 96h	Pf growth 48h
COC(=O)CC(=O)CSc1nc2cc(C(=O)NC(C)C)ccc2c(=O)n1CCc1ccccc1	1%	-28	nt	nt	nt
CCOc1ccc(S(=O)(=O)N(C(=O)c2ccncc2)c2ccc3oc(C)c(C(=O)OC)c3c2)cc1	1%	-79*	nt	nt	nt
COc1ccc(-c2cc3ccc(O)c(CN4CCCC(C)C4)c3oc2=O)cc1OC (stereo not drawn)	1%	28	nt	nt	nt
CN(Cc1ccon1)C(=O)CC1C(=O)NCCN1Cc1ccccc1C(F)(F)F (stereo not drawn)	?	-1	?	?	-17%
O=C(NCc1ccccc1F)C(=O)NCC(c1cccs1)S(=O)(=O)c1cccs1 (stereo not drawn)	?	-11	nt	nt	nt
Cn1cc(CN2CC3C[C@@H]4CC2C[C@H](C3)C4)c(-c2ccc3c(c2)OCCO3)n1	-19%	33	?	12µM*	-20%
COc1ccc(C)cc1NC(=O)CSc1nnc(COc2ccccc2)n1Cc1ccco1	?	43	3%	10µM*	?
Cc1ncc(CO)c(/C=N/NC(=O)c2ccoc2C)c1O	-7%	-11	nt	-6%	?
O=C(O)c1ccc(S(=O)(=O)/N=C2\C=C(Nc3ccccc3F)C(=O)c3ccccc32)cc1	45µM*	-98*	?	?	2.6µM*
COc1ccc(CN2CCN(Cc3ccco3)CC2)cc1	-16%	43	?	13%	39%
COc1ccc(NC(=O)N2CCN(c3nc(-c4cccc(OC)c4)cs3)CC2)cc1	-2%	-91*	-21%	?	10µM*
C[C@H]1CCCC=CC2C[C@H](O)C[C@@H]2[C@H](O)/C=C\C(=O)O1 (stereo partly drawn)	nt	nt	4%	nt	nt
O=C(CCNC(=O)OCc1ccccc1)NC1CCCCC1	-1%	?	2%	3.7µM*	-1%
COc1cccc(-c2nc3c(c(SCC(=O)Nc4cccc(C)c4C)n2)Cc2c(CO)cnc(C)c2O3)c1	-2%	-35	nt	nt	nt
C/C=C(\C)C(=O)NCCN1C2=NC[C@@H](C)N2C[C@H]1Cc1ccc(O)cc1	?	-4	-2%	50%	51%
CN1CCN(C(=O)c2ccc3c(Cl)c4c(nc3c2)CCCC4)CC1	-32%	-34	-1%	13µM*	-30%
CCOc1cc(NC(=O)C(C)C)c(OCC)cc1NC(=O)Nc1ccccc1	5%	-10	7%	12µM*	-19%
CCN(CC)CCn1c(=S)[nH]c2cc3c(cc2c1=O)OCO3	3%	41	nt	10µM*	43%
CC(=O)NC(Cc1ccccc1)c1ccc2c(c1)OCCCO2 (stereo not drawn)	3%	19	-1%	-14%	-7%
C[C@H](CO)N1C[C@H](C)[C@@H](CN(C)C(=O)c2cc(-c3ccccc3)on2)OCc2cn(nn2)CCCC1=O	nt	13	nt	nt	nt
COC(=O)c1sccc1OCc1cccc(OC)c1	6%	29	0%	?	22%
O=C(CCS(=O)(=O)c1nc(-c2cccs2)cc(C(F)(F)F)n1)Nc1ccc(OC(F)(F)F)cc1	-6%	38	nt	nt	nt
Cc1nc([N+](=O)[O-])c(Sc2nc3ccccc3n2C)n1Cc1ccccc1	8.9µM*	50	-1%	?	?
Cc1ccc(-n2ncc3c2CCCC3NC(=O)CCCN2CCCC2=O)cc1C (stereo not drawn)	0%	-7	-1%	4.7µM*	?
COC(=O)c1c(C)oc2ccc(N(C(=O)c3ccncc3)S(=O)(=O)c3ccc(OC)cc3)cc12	-2%	-95*	nt	nt	nt
SMILES	Sm TGR block	HCMV antiviral	Giardia FBPA inh	Pf growth 96h	Pf growth 48h
CC(=O)Nc1ccc(S(=O)(=O)NN=c2sc3ccccc3n2C)cc1N	nt	-6	nt	nt	nt
CCCCC[n+]1cccc2c3ccccc3ccc21	8%	-95*	-21%	-27%	?
Cc1ccc(-c2nc(Nc3cccc(O)c3)c3ccccc3n2)cc1	-15%	?	-5%	?	8%[0.00184 µM]
Cc1cc(N)ncc1[N+](=O)[O-]	nt	55	nt	nt	nt
CCC(C)Sc1ccc([C@@H]2[C@@H]3C(=O)N(C)C(=O)[C@@H]3[C@]3(C(=O)OC)CCCCN23)cc1 (stereo partly drawn)	?	-26	nt	?	?
COC(=O)CN(c1ccc(C(C)C)cc1)S(=O)(=O)c1c(C)[nH]c(=O)[nH]c1=O	-16%	?	10%	9.3µM*	nt
COC(=O)c1sc(NC(=O)C2c3ccccc3Oc3ccccc32)c(C(=O)OC)c1C	13%	-20	-1%	10µM*	1.7µM*
CCN1C(=O)[C@H]2[C@@H](c3ccc(-c4ccc(Cl)c(Cl)c4)c(OC)c3)N3CCCC[C@@]3(C(=O)OC)[C@H]2C1=O	nt	0	nt	nt	nt
CC(C)C[C@H]1CN=C(Nc2ccccc2)N1CCC1CCCCC1	52%	-27	-5%	9.3µM*	-49%
CC1CN(c2ccc([N+](=O)[O-])cc2Cl)CCN1S(C)(=O)=O (stereo not drawn)	-21%	-29	0%	61%	3.3µM*
CCc1ccc(C2=CC(c3cccc(C)c3)n3c(nc4ccccc43)N2)cc1 (stereo not drawn)	-17%	-17	nt	nt	nt
CCOC(=O)/C=C/C(=O)OCC(=O)NCc1ccccc1	25µM*	-22	-2%	?	-26%
Clc1ccc2nc(C3CCN(Cc4nnnn4C4CCCCC4)CC3)[nH]c2c1	-2%	-10	0%	-23%	12µM*
COc1ccc(C(O)c2nc(-c3cnc4ccccc4c3)cs2)cc1 (stereo not drawn)	nt	47	nt	nt	nt
CCOC(=O)c1cccc(NC(=O)c2oc3c(c2C)-c2nn(CC)cc2CC3)c1	-2%	101	nt	nt	nt
O=C(/C=C/c1ccco1)Nc1ccc(C(=O)N2CCOCC2)cc1	13µM*	-16	1%	9.3µM*	2%
COc1ccccc1C(=O)NCc1ccc(-c2nc3ccccc3s2)cc1	?	-61*	7%	-27%	167%
COc1cccc(C(=O)Oc2cc3c4c(c2)C(C)=CC(C)(C)N4C(=O)C3=O)c1	3%	-77*	-16%	?	?
O=C(OCC#CCSc1nnc(-c2ccncc2)o1)c1cccs1	?	-6	3%	12µM*	-8%
Cc1cc(C=O)c(C)n1-c1ccc(N2CCCC2)c([N+](=O)[O-])c1	19%	-10	6%	?	?
